Screening results as filed in PubChem.
Bead autofluor = counter-screen for toxin protease inhibitors: compound fluorescence | compound autofluorescence counterscreen, microsphere flow cytometry; hits give high values | fluorescence intensity (test concentration not listed) | 360,000 compounds, 3.1% hits | AID 624483; in the data active = fluorescence intensity above about 16000; inconclusive = no clear call, values can overlap the other calls
BoNT A protease = BoNT/A light chain protease inhibitors, primary screen, biochemical, flow cytometry, MLPCN library; Botulinum neurotoxin type A light chain protease (Clostridium botulinum A str. ATCC 3502); multiplex microsphere protease substrate cleavage; inhibition, % at 10 µM; 360,000 compounds, 0.17% hits; AID 588499, 2011
Anthrax LF inh2 = Bacillus anthracis LF protease inhibitors, primary screen, biochemical, multiplex microsphere, MLPCN library. Lethal factor (Bacillus anthracis), P15917. multiplex microsphere protease cleavage assay. inhibition, % at 10 µM. 360,000 compounds, 0.12% hits. AID 588501, 2011
BoNT-F LC inh = BoNT/F light chain protease inhibitors, primary screen, biochemical, flow cytometry, MLPCN library | Botulinum neurotoxin type F light chain protease (Clostridium botulinum) | 360,000 compounds, 0.22% hits | inhibition, % at 10 µM | Multiplex microsphere protease cleavage assay | AID 588497, 2011; in the data active = inhibition above about 35%, passing the limit was not always enough; inconclusive = no clear call, values can overlap the other calls
MazF activator = activators of E. coli MazEF toxin-antitoxin RNase, primary screen, biochemical, fluorescence, uHTS; activation, % at 20 µM; 350,000 compounds, 0.32% hits; FAM/BHQ RNA-DNA oligo cleavage fluorescence, 5 h; AID 504720, 2011; in the data active = activation above about 50%
Target sequence (P0AE70 whole entry, looked up): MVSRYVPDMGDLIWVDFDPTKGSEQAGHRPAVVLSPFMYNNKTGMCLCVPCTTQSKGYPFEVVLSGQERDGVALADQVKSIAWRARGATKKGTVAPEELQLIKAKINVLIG
DUSP3 inh = VHR1 phosphatase inhibitors, primary screen, biochemical, absorbance, uHTS | 290,000 compounds, 0.52% hits | inhibition, % at 13.3 µM | recombinant VHR phosphatase, pNPP absorbance | Dual specificity protein phosphatase 3 (Homo sapiens), P51452; in the data active = inhibition above about 50%
Target sequence (P51452 whole entry, looked up): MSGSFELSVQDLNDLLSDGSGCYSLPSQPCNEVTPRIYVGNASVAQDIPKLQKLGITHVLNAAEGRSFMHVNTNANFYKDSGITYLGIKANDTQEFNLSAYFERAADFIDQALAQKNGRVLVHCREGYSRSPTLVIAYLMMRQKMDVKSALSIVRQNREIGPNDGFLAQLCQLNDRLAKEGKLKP
Hits are given with their value; . = inactive; ? = inconclusive; / = no result given. Rows were chosen to be rich in hits. Some 4% of all compounds tested hit in one or more screens of this group. Rule as the data show it, unless noted: active = inhibition above about 30%; inconclusive = no clear call, values can overlap the other calls; inactive = below that.

SMILES	Bead autofluor	BoNT A protease	Anthrax LF inh2	BoNT-F LC inh	MazF activator	DUSP3 inh
CCOC(=O)N1CCN(Cc2nc(-c3ccccc3)no2)CC1	.	.	.	.	.	.
COc1cc(C(=O)NCCSc2ccc(Br)cc2)cc(OC)c1OC	18300	.	.	.	.	.
CCN(CC)C(=O)CN1C(=O)/C(=C/c2ccccc2)SC1=S	.	.	.	.	.	.
CC1(C)CC(=O)C2=C(C1)OC(N)=C(C#N)C2C1CC=CCC1 (stereo not given)	22645	.	.	.	.	.
c1ccc(Cc2nn3c(Cn4nnc5ccccc54)nnc3s2)cc1	22542	?	.	.	.	.
CCOc1ccc(-n2c(C)nc3cc(C(=O)NCCN4CCOCC4)ccc32)cc1	.	.	.	.	.	.
O=C(O)c1cccc(NC(=O)c2ccc(N3C(=O)c4ccc(C(=O)Nc5cccc(C(=O)O)c5)cc4C3=O)cc2)c1	.	.	.	.	.	.
O=C(O)C1C(c2ccccc2)C(C(=O)N2CCOCC2)C1c1ccccc1 (stereo not given)	.	.	.	.	.	.
COCCOC(=O)c1c(C)n(C)c2ccc(OC(=O)c3ccco3)cc12	22026	?	.	.	.	.
O=C(c1ccncc1)N(Cc1ccco1)Cc1cc2ccccc2[nH]c1=O	22113	.	.	.	.	.
C=CCNC(=O)C1CCN(c2ccc(S(=O)(=O)N3CCOCC3)cc2Cl)CC1	.	.	.	.	.	.
COc1ccc(CN2CC(C(=O)NCc3ccccn3)CC2=O)cc1 (stereo not given)	.	.	.	.	.	.
Cc1ccc(S(=O)(=O)N2CCN(C(=O)C3CCCO3)CC2)cc1C (stereo not given)	.	.	.	.	.	.
CCc1cccc(NC(=O)C2CC2c2ccccc2)c1 (stereo not given)	.	.	.	36.0	.	.
CC1CN/C(=C\C(=O)c2ccc(Cl)cc2)C(=O)N1 (stereo not given)	24766	?	.	.	.	.
CN(CC(=O)Nc1ccccc1C(F)(F)F)C(=O)CC1OC(=O)c2ccccc21 (stereo not given)	.	.	.	.	.	.
Cc1cc(C)c(C(N)=O)c(NC(=O)Nc2ccccc2)n1	22860	.	.	.	.	.
COc1ccc(Cn2cnc3c([N+](=O)[O-])c(C)c(C)cc32)cc1	25028	.	.	.	.	.
COc1ccc(-c2cc(C(=O)N3CCCC3)no2)cc1OC	.	.	.	.	.	.
O=S(=O)(Cc1ccccc1)N1CCC(c2nc(-c3cccs3)no2)CC1	18652	?	.	.	.	.
COc1ccc(NC(=O)C(=O)N/N=C(\C)CC(=O)Nc2cc(C)ccn2)c(OC)c1	.	?	.	?	.	.
Cc1cccnc1NC(=O)Nc1ccccc1	.	.	.	.	.	.
CN(C)C(=S)Nn1c(-c2ccccc2)nc2ccccc2c1=O	.	.	.	.	.	.
c1ccc(CCc2nn3c(Cn4nnc5ccccc54)nnc3s2)cc1	.	.	.	.	.	.
COc1cnc(-c2ccccn2)nc1Sc1cccc(Cl)c1	17458	.	.	.	.	.
SMILES	Bead autofluor	BoNT A protease	Anthrax LF inh2	BoNT-F LC inh	MazF activator	DUSP3 inh
O=c1c2c(-c3ccc([N+](=O)[O-])cc3)ccnc2[nH]n1-c1ccccc1	.	.	.	.	.	58
C=C(C)CSc1nc2sc3c(c2c(=O)n1-c1ccccc1)CCN(C)C3	.	37	.	.	.	.
CCC(C)NC(=O)c1ccc(COc2ccccc2Cl)cc1 (stereo not given)	21804	.	.	.	.	.
O=C1CCC(=O)N1OCCCCOc1ccccc1	.	.	.	.	.	.
CCCc1cc(N2CCCC(C(=O)Nc3cc(Cl)ccc3OC)C2)n2ncnc2n1 (stereo not given)	16461	?	.	.	.	/
O=C(CSc1nnc(NC2CCCCC2)s1)Nc1ccc(N2CCOCC2)cc1	22057	.	.	.	.	.
CC(=O)N(C)c1cccc([N+](=O)[O-])c1	.	.	.	.	.	.
Cc1ccccc1NC(=O)NCCCN1CCN(C2CCCCC2)CC1	.	.	.	.	.	.
c1ccc(-n2ncc3c(N4CCCCC4)ncnc32)cc1	.	.	.	.	.	.
COCCN1C(=O)/C(=C/c2ccc(N3CCCC3)cc2C)SC1=S	18023	100.0	57.6	.	.	.
Clc1ccc(-c2csc(N/N=C/c3cccnc3)n2)c(Cl)c1	.	.	.	.	.	.
O=C(COc1ccc2ccc(=O)oc2c1)Nc1ccc2c(c1)OCCO2	21506	.	.	.	.	/
Cc1nc(SCC(=O)Nc2cccc(C(=O)O)c2)n[nH]1	.	.	.	.	.	.
Cc1cc(S(=O)(=O)Nc2cc(C)c(O)c(C)c2)c(C)s1	16803	.	.	.	.	.
O=C(CC(c1ccco1)S(=O)(=O)c1ccccc1)c1ccc(F)cc1 (stereo not given)	22035	.	.	.	.	.
COc1ccc(N=c2oc3cc(O)ccc3cc2C(=O)NCC2CCCO2)c(OC)c1 (stereo not given)	?	.	?	.	85	.
O=C(CSc1nnc(-c2ccc3c(c2)OCO3)o1)Nc1c(F)cccc1F	/	/	/	/	.	/
COc1cc2cnc(-c3ccccc3)cc2cc1OC	.	.	.	.	.	/
Clc1ccc(OCc2nn3c(C4CCCCC4)nnc3s2)c(Cl)c1	22251	.	.	.	.	.
COC(=O)c1cc2c(-c3ccccc3)c(C)c3ccccn3c-2c1C(=O)OC	.	.	.	.	50	.
CCOC(=O)CN1C(=O)C2(OCCCO2)c2cc(Br)ccc21	.	.	.	.	.	59.1
CC1=CN2C(=N)/C(=C/c3ccc([N+](=O)[O-])o3)C(=O)N=C2S1	.	.	.	.	116	.
CCOC(=O)/C(=N\Nc1cc(C(F)(F)F)ccc1Cl)N(CC)CC	20400	.	.	.	.	.
O=C(Nc1ccccc1)C1=C[C@H](c2ccccc2)C[C@H](OCc2ccc(CO)cc2)O1	.	.	.	.	.	.
O=[N+]([O-])c1ccc(Cl)c(/C=N/N2CCN(Cc3ccc(Cl)cc3)CC2)c1	18114	?	.	.	.	.
COc1cc(C(=O)NCCc2ccc3c(c2)OCCO3)ccc1OCC(=O)N1CCOCC1	16542	.	.	.	.	.
Cc1nn(-c2ccccc2)c2[nH]c(=O)c(CNCc3ccc4c(c3)OCO4)cc12	.	.	.	.	.	.
